Among the test systems are SR leukemia; RPMI-8226 leukemia; OVCAR-8 ovarian; OVCAR-5 ovarian; OVCAR-4 ovarian; SK-OV-3 ovarian; IGROV1 ovarian; OVCAR-3 ovarian; HS 578T breast; NCI/ADR-RES ovarian; T-47D breast; BT-549 breast; MDA-MB-435 melanoma; SW-620 colon; MCF7 breast; HCT-116 colon; HCC-2998 colon; KM12 colon.
Assay in all cases: NCI-60 one-dose screen, 48 h (100 = growth as untreated, 0 = no growth, -100 = all killed)
Settings in all cases: 10 µM unless noted

This is part of a sample that, as a whole, favours compounds with a hit. Of some 83,000 tested, about 20% had one in any assay.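 The test compound was applied at a single concentration to cells in 96-well plates for 48 hours, and percent growth was recorded.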 Unmarked numbers belong to inactive results. Activity calls are given as the source filed them. The calls were made as follows: active = growth percent below 10; inactive = the rest.

Turning to `CN1CCN(Cc2ccc(NC(=O)c3nc4ccc5[nH]ncc5c4c4c3CCC4)cc2C(F)(F)F)CC1`, the growth is -31.6% (active) in the assay with SR leukemia; -37% (active) with RPMI-8226 leukemia; -53.8% (active) in the assay with OVCAR-8 ovarian; 3.19% (active) with OVCAR-5 ovarian; 68.3% in the assay with OVCAR-4 ovarian; 93.8% with SK-OV-3 ovarian. Moreover, the growth with IGROV1 ovarian is -80.9% (active); in the assay with OVCAR-3 ovarian, -91.3% (active); in the assay on HS 578T breast, 85.9%; in the assay with NCI/ADR-RES ovarian it was -40.8% (active); in the assay on T-47D breast it was -26.4% (active); in the assay with BT-549 breast, 91.6%. Further, the growth in the assay with MDA-MB-435 melanoma is -91.4% (active); with SW-620 colon, -56.2% (active); in the assay on MCF7 breast, -29.7% (active); with HCT-116 colon it was -94.2% (active); in the assay with HCC-2998 colon, -10.5% (active); in the assay on KM12 colon, -79.8% (active).

With `O=C(CCl)N(C1CCCCC1)C1CCCCC1`, the growth is 100% with SR leukemia; 112% in the assay with RPMI-8226 leukemia; 104% with OVCAR-8 ovarian; 111% with OVCAR-5 ovarian; 89.7% with OVCAR-4 ovarian; 117% in the assay on SK-OV-3 ovarian. Besides, the growth with IGROV1 ovarian was 96.7%; with OVCAR-3 ovarian, 114%; in the assay on HS 578T breast, 105%; in the assay on NCI/ADR-RES ovarian, 105%; in the assay with T-47D breast, 101%; in the assay with BT-549 breast it was 97.4%. Besides, the growth with MDA-MB-435 melanoma is 106%; in the assay on SW-620 colon, 113%; with MCF7 breast, 96.7%; in the assay with HCT-116 colon it was 101%; in the assay on HCC-2998 colon it was 107%; in the assay with KM12 colon, 112%.

On to `CC(=O)Nc1scc[n+]1Cc1ccccc1`, for which the growth in the assay with SR leukemia was 76.6%; with RPMI-8226 leukemia it was 92.2%; with OVCAR-8 ovarian, 99.3%; in the assay with OVCAR-5 ovarian, 110%; in the assay on OVCAR-4 ovarian, 108%; with SK-OV-3 ovarian, 99.5%. Further, the growth in the assay with IGROV1 ovarian was 109%; in the assay on OVCAR-3 ovarian it was 114%; in the assay on HS 578T breast it was 106%; in the assay on NCI/ADR-RES ovarian, 102%; with T-47D breast, 102%; in the assay with BT-549 breast it was 103%. Further, the growth with MDA-MB-435 melanoma was 110%; in the assay with SW-620 colon, 105%; with MCF7 breast, 98.4%; in the assay on HCT-116 colon, 102%; in the assay with HCC-2998 colon, 103%; in the assay on KM12 colon, 105%.

As to `CCC(C)/C(=C\C#N)NCCCN/C(=C/C#N)C(C)CC` (centres undefined), the growth in the assay on SR leukemia is 90.4%; in the assay on RPMI-8226 leukemia, 88.7%; in the assay with OVCAR-8 ovarian it was 100%; in the assay with OVCAR-5 ovarian it was 102%; with OVCAR-4 ovarian, 109%; with SK-OV-3 ovarian, 105%. In addition, the growth in the assay on IGROV1 ovarian was 102%; in the assay on OVCAR-3 ovarian, 126%; in the assay with HS 578T breast it was 101%; with NCI/ADR-RES ovarian, 105%; in the assay with T-47D breast, 97%; with BT-549 breast it was 105%. The growth with MDA-MB-435 melanoma is 105%; in the assay with SW-620 colon, 107%; with MCF7 breast, 100%; with HCT-116 colon, 91.1%; in the assay on HCC-2998 colon, 99.1%; with KM12 colon, 105%.

For the compound `COc1ccc(/C=C2\N=C(c3ccccc3)N(C(=O)c3ccccc3O)NC2=O)cc1`, the growth in the assay with SR leukemia was 64%; in the assay on RPMI-8226 leukemia, 46.2%; in the assay with OVCAR-8 ovarian it was 109%; with OVCAR-5 ovarian, 98.5%; in the assay on OVCAR-4 ovarian, 105%; with SK-OV-3 ovarian it was 100%. The growth with IGROV1 ovarian is 98.2%; in the assay with OVCAR-3 ovarian, 118%; in the assay on HS 578T breast it was 93.8%; with NCI/ADR-RES ovarian, 93.1%; in the assay with T-47D breast, 96.6%; in the assay with BT-549 breast, 92%. Also, the growth in the assay on MDA-MB-435 melanoma is 95%; in the assay on SW-620 colon it was 100%; in the assay on MCF7 breast it was 92.8%; with HCT-116 colon, 92%; in the assay on HCC-2998 colon, 93.7%; with KM12 colon, 92%.

As for `Cc1csc(NC(c2ccccc2)c2c(C)nc3ccccn23)n1` (centres undefined), the growth is 94.9% in the assay on SR leukemia; 79.2% in the assay with RPMI-8226 leukemia; 102% in the assay with OVCAR-8 ovarian; 101% in the assay with OVCAR-5 ovarian; 104% in the assay with OVCAR-4 ovarian; 97.3% in the assay with SK-OV-3 ovarian. The growth in the assay on IGROV1 ovarian was 108%; in the assay on OVCAR-3 ovarian, 110%; in the assay with HS 578T breast, 95.5%; in the assay with NCI/ADR-RES ovarian it was 99%; in the assay with T-47D breast it was 86.9%; in the assay with BT-549 breast it was 97%. The growth with MDA-MB-435 melanoma was 102%; in the assay on SW-620 colon, 96.3%; in the assay with MCF7 breast it was 94.6%; in the assay on HCT-116 colon it was 91%; with HCC-2998 colon, 105%; in the assay with KM12 colon, 99.8%.

`Cc1ccc(S(=O)(=O)n2cc(C(=O)C(=O)Nc3ccncc3)c3ccccc32)cc1`: the growth is 28.8% with SR leukemia; 37.5% in the assay with RPMI-8226 leukemia; 43.2% in the assay with OVCAR-8 ovarian; 57.6% in the assay on OVCAR-5 ovarian; 56% in the assay on OVCAR-4 ovarian; 96.6% with SK-OV-3 ovarian. For the same compound, the growth with IGROV1 ovarian is 45.1%; in the assay on OVCAR-3 ovarian, -12.1% (active); in the assay with HS 578T breast, 23.2%; with NCI/ADR-RES ovarian, 5.21% (active); in the assay with T-47D breast it was 48.4%; in the assay on BT-549 breast, 37.5%. In addition, the growth in the assay on MDA-MB-435 melanoma is 1.27% (active); with SW-620 colon it was 11.2%; with MCF7 breast, 19.5%; with HCT-116 colon, 17.5%; in the assay on HCC-2998 colon, 52.8%; with KM12 colon, 29.1%.

As to `Cc1nn(-c2ccc(Cl)cc2)c2ncnc(N/N=C/c3cccc([N+](=O)[O-])c3)c12`, the growth in the assay with SR leukemia is 51.3%; with RPMI-8226 leukemia it was 66.3%; in the assay with OVCAR-8 ovarian, 99.7%; in the assay with OVCAR-5 ovarian, 106%; in the assay on OVCAR-4 ovarian it was 94.5%; in the assay with SK-OV-3 ovarian it was 104%. Also, the growth in the assay with IGROV1 ovarian was 94.7%; with OVCAR-3 ovarian it was 8.17% (active); in the assay on HS 578T breast, 99.3%; in the assay with NCI/ADR-RES ovarian, 105%; in the assay on T-47D breast, 101%; in the assay with BT-549 breast it was 106%. Further, the growth with MDA-MB-435 melanoma was 97.1%; with SW-620 colon, 88.9%; in the assay on MCF7 breast it was 103%; with HCT-116 colon, 104%; in the assay with HCC-2998 colon it was 94.8%; in the assay on KM12 colon, 66.5%.

(Values after PubChem BioAssay (NCI).)
